Assay outcomes from PubChem.
Only some compounds are listed: those with a hit (about 3.5% of all), similar ones and a draw of the others.
KCNK3 block – human KCNK3 channel inhibition, primary screen | actives 0.84% (n = 340,000) | AID 602410 | CHO-KCNK3 thallium flux, FluxOR fluorescence; hits give low values | O14649 | B-score at 10 µM;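 active means B-score under library mean minus 4 SD, starting fluorescence ratio at most library mean plus 5 SD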;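 further: more negative B-score means stronger inhibition of thallium flux through KCNK3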
Kir21 inh – blocks the mouse Kir2.1 inward-rectifier potassium channel; HEK293-Kir2.1, FluxOR thallium flux fluorescence; hits give low values; actives 0.85% (n = 310,000); B-score at 10 µM;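 active means fluorescence ratio B-score at or below minus 3 SD of library scores, with starting-brightness B-score within 2 SD, cut at about -4.2 in these data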;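 further: channel flux triggered by added potassium and thallium sulfate stimulus; B-score of peak minus minimum fluorescence over baseline after thallium stimulus; more negative B-score means stronger Kir2.1 block with less thallium influx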
ANO1 activ – mouse TMEM16A channel activation, primary screen; Q8BHY3; HEK293 TMEM16A/YFP-H148Q/I152L, iodide quench fluorescence; hits give low values; B-score at 10 µM; actives 0.3% (n = 340,000); AID 623877;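 active means fluorescence-ratio B-score plate-corrected deviation score at least 3 library SD below zero, with starting fluorescence score within 5 deviations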;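 further: channel opened by trigger with iodide after compound preincubation; score built on the fluorescence ratio of max minus min over baseline; more negative score means more quench and so TMEM16A activation or potentiation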
KCNK9 block – human KCNK9 channel inhibition; Q9NPC2; HEK293 KCNK9, FluxOR thallium flux fluorescence; hits give low values; B-score at 10 µM; actives 1.2% (n = 310,000); AID 488922;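 active means ratio B-score over 3 SD below the library mean, with starting fluorescence within 5 SD of its mean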;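 further: negative B-score means less thallium flux so channel inhibition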
ANO1 block – blocks the mouse calcium-activated chloride channel TMEM16A | normalized B-score (activity score, 25-100; higher = stronger inhibition) at 10 µM | HEK293 TMEM16A/YFP iodide influx fluorescence, ionomycin | Q8BHY3 | AID 588511 | actives 1.2% (n = 310,000);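 active means ratio plate-corrected score three or more library SD toward inhibition, starting fluorescence score within five deviations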;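 further: score derived from kinetic fluorescence span divided by baseline fluorescence per well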
KCNK9 inh conf – confirmation of human KCNK9 potassium channel inhibitors | shares compounds with KCNK9 block | HEK293 KCNK9 cells, FluxOR thallium flux fluorescence | inhibition, % at 10 µM | actives 43% (n = 4,900) | AID 492992;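 active means thallium signal inhibited by more than 5 SD of the compound-free buffer control wells, on both duplicate plates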;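 further: 0% = assay buffer control wells without compound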
Kir21 sel – mouse Kir2.1 off-target activity of KCNK9 modulators; inhibition, % at 10 µM; actives 4% (n = 4,900); shares compounds with KCNK9 block; Kir2.1 cells, FluxOR thallium flux fluorescence;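 active means thallium signal drop more than 5 SD beyond the mean of the no-compound control wells, seen in both duplicate plates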;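 further: signal is fluorescence rise after thallium addition divided by baseline fluorescence; plate controls were assay buffer only for no effect and full block by chlorpromazine control for full effect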
KCNK9 uninduced – non-induced cell nonspecific activity of KCNK9 modulators. shares compounds with KCNK9 block. non-induced KCNK9-HEK293, FluxOR thallium flux. inhibition, % at 10 µM. actives 40% (n = 4,900). AID 492997;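 active means thallium signal drop beyond 5 SD of the untreated control mean, on both duplicate plates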;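 further: plate controls were buffer only IC0 wells for no effect and SID17386958 at its maximal inhibitory level for full effect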
An asterisk follows results filed as active; i = inactive; . = no result given; ! = not active in a repeat.

SMILES	KCNK3 block	Kir21 inh	ANO1 activ	KCNK9 block	ANO1 block	KCNK9 inh conf	Kir21 sel	KCNK9 uninduced
O=S(=O)(c1ccccc1)N1CCN(Cc2ccc(Cl)cc2)CC1	i	1.3	i	i	i	i	i	i
CC(C)CCC(=O)N1CCOC1=O	i	0.12	i	i	i	.	.	.
O=[N+]([O-])c1cccc(-c2ccc(C(=S)N3CCN(c4ccccc4)CC3)o2)c1	i	0.88	i	-8.3*	i	33%*	i	42%*
Cc1ccc(-n2c(-c3ccccc3)c[n+]3c2CCc2ccccc2-3)c(C)c1	-9.9*	-8.2*	i	-13*	i	46%*	64%*	36%*
COc1cc(C(=O)Nc2cc3c(cc2N2CCCCC2)n(C)c(=O)n3C)cc(OC)c1OC	i	0.2	i	-20*	i	67%*	i	i
O=[N+]([O-])c1ccc(Cl)c(S(=O)(=O)N2CCCCCC2)c1	i	-0.02	i	-11*	i	i	i	24%*
CC(=O)Nc1sc(C)c(C)c1C(=O)OCC(=O)N(C)c1c(N)n(Cc2ccccc2)c(=O)[nH]c1=O	i	-2.3	i	i	i	.	.	.
Cc1ccc(OCCCOc2cccc3cccnc23)cc1C	i	-1.7	i	i	i	i	i	i
O=C(Cc1ccccc1[N+](=O)[O-])c1ccc2c(c1)OCO2	i	.	i	.	.	.	.	.
COc1ccccc1OCc1nnc(SCC(=O)N2CCCCC2)o1	i	0.82	i	i	.	.	.	.
C/C(=N\OC(=O)c1ccc(C)cc1)c1c(C)nc2cc(C)ccn12	i	0.43	i	i	i	.	.	.
O=c1cc(N2CCCCC2)c(-c2ccccc2)nn1Cc1ccc(F)cc1	i	-0.23	i	-12*	i	60%*	i	36%*
COc1ccc2[nH]c3c(N4CC(C)OC(C)C4)ncnc3c2c1 (configuration not stated)	.	2.5	.	i	i	.	.	.
CN(C)S(=O)(=O)Oc1cccc(C(=O)Nc2ccccc2Cl)c1	i	-1.4	i	i	i	.	.	.
Cc1cccc(C)c1NC(=O)c1sccc1SCC#N	i	-0.3	i	i	i	.	.	.
COc1ccccc1NC(=O)c1ccccc1C(=O)O	i	0.04	i	i	i	.	.	.
CC(CNC(=O)c1cc(COc2ccc3ncccc3c2)on1)c1ccccc1 (configuration not stated)	i	0.72	i	i	i	.	.	.
CCOC(=O)COc1cc(N2C(=O)CSCC2=O)c(Cl)cc1Cl	i	-1.6	i	i	i	.	.	.
CCOC(=O)Cc1c(C)nc2c(-c3ccc(OC)cc3)c(C)nn2c1C	i	2	i	i	i	i	i	i
Cc1ccc(C(C)C)c(OCCNCCc2ccccc2)c1	i	-9.9*	i	i	i	i	50%*	i
CCCc1nc2ccccc2c(=O)n1/N=C/c1ccccc1O	i	-0.12	i	-8.4*	i	60%*	i	30%*
Cc1c(C(=O)N(C)CC(=O)Nc2cccc(F)c2)oc2c(Cl)cccc12	i	-1.2	i	i	i	.	.	.
Cc1ccc(SCCN2CCN(C)CC2)cc1	i	0.67	i	i	i	.	.	.
CCOC(=O)C1=C(C)N(C)C(=O)NC1c1c(C)nn(-c2ccc(C)cc2)c1Cl (configuration not stated)	i	-0.05	i	i	i	i	i	i
CCCN1CCc2c(sc(NC(=O)Cc3ccc(F)cc3)c2C(N)=O)C1	i	1.5	i	i	i	.	.	.
SMILES	KCNK3 block	Kir21 inh	ANO1 activ	KCNK9 block	ANO1 block	KCNK9 inh conf	Kir21 sel	KCNK9 uninduced
COc1ccc(/C=N/NC(=O)c2cccnc2)cc1CN1CCN(c2ccc(F)cc2)CC1	i	0.01	i	i	i	.	.	.
CC(C)CSC1=NSC2=NC(=O)/C(=C\c3ccccc3)C(=N)N12	i	1.2	i	i	25*	i	i	i
Cc1cc(C)c(-n2c(SCCS(=O)(=O)c3ccc(F)cc3)n[nH]c2=O)c(C)c1	i	-1.6	i	i	i	.	.	.
Cc1c(CCC(=O)O)c(=O)oc2cc3oc4c(c3cc12)CCCC4	i	0.93	i	i	i	i	i	i
CCOc1ccc(NC(=O)CN(C)C(=O)CCc2ccccc2Cl)cc1OCC	i	0.24	i	i	i	.	.	.
CN(C)c1ccc2c(c1)Sc1cc(N(C)C)ccc1N2C(=O)c1ccccc1	i	0.58	i	i	i	i	i	i
Cc1nn(CC2CC2)c(=O)n1-c1ccc(Oc2ccccc2)cc1	i	-0.5	i	i	i	i	i	i
Cc1nc2c(ccc3nc(NC(=O)Cc4cccc5ccccc45)sc32)s1	i	0.01	i	i	i	.	.	.
CC(C)COc1ccc(C(=O)N(CC(=O)Nc2ccccc2C(F)(F)F)Cc2ccco2)cc1	i	0.57	i	i	i	i	i	i
Cc1ccc2nc(Cc3ccc(N)cc3)[nH]c2c1	i	-0.91	i	i	i	.	.	.
COc1ccc(CNC(=O)c2nccnc2CO)cc1	i	0.63	i	i	i	.	.	.
O=C1ON=C(c2ccccc2)/C1=C/c1ccccc1	i	0.55	i	i	i	.	.	.
CC(C)OCCCn1c(SCC(=O)N2CCc3ccccc32)nc2ccccc2c1=O	i	0.16	i	i	i	.	.	.
COCCn1c(SCC(=O)Nc2ccc(S(=O)(=O)N(C)C)cc2)nc2ccccc21	i	1.5	i	i	i	.	.	.
CCOC(=O)C1(C(=O)OCC)CC1c1ccccc1 (configuration not stated)	i	-3	i	i	i	.	.	.
Cc1nn(Cc2ccc(Cl)cc2)c(=O)n1N(C)c1ncc(C(F)(F)F)cc1Cl	i	-1.1	i	i	i	i	i	i
